Reference: PubChem BioAssay (Tox21)
Inconclusive results are not listed. Activity calls are given as the source filed them. Calls follow the shape of the full dose curve.

What was measured:
[1] = molecular target: Acetylcholinesterase (Homo sapiens) (UniProt P22303); test: Acetylcholinesterase (AChE) small molecule antagonists: colormetric cell-based qHTS assay (AID 1347395); also: nearly all actives have a fitted effect of over 30% in size
Procedure, shortened: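 In this cell-based qHTS, attached SH-SY5Y cells were treated with test chemicals for 30 min, after which acetylthiocholine hydrolysis was followed by DTNB colour development over 90 min at 37 C.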

[2] = molecular target: Acetylcholinesterase (Homo sapiens) (UniProt P22303); test: Acetylcholinesterase (AChE) small molecule antagonists: enzyme-based qHTS assay (AID 1347397); conditions: Potency: AChE enzyme activity inhibition; outcome: AChE enzyme activity inhibition; also: nearly all actives have a fitted effect of over 55% in size
Procedure, shortened: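 Colorimetric DTNB read-out of thiocholine released from acetylthiocholine by recombinant human AChE (50 mU/mL as dispensed). Compounds were preincubated 30 min at RT before substrate/DTNB addition, with a 10 min RT reaction.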

[3] = molecular target: Acetylcholinesterase (Homo sapiens) (UniProt P22303); test: Acetylcholinesterase (AChE) small molecule antagonists: fluorescence cell-based qHTS assay (AID 1347398); conditions: Potency: AChE activity; outcome: AChE activity; also: nearly all actives have a fitted effect of over 50% in size
Procedure, shortened: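 SH-SY5Y, 2,000 cells/well, attached overnight; cmpd 30 min 37 C; acetylthiocholine/Thiolite Green cocktail 40 min RT; fluorescence Ex/Em 490/520 nm.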

[4] = molecular target: Acetylcholinesterase (Homo sapiens) (UniProt P22303); test: Acetylcholinesterase (AChE) small molecule antagonists: enzyme-based qHTS assay with human liver microsomes (AID 1347399); conditions: Potency: qHTS inhibition; outcome: qHTS inhibition; also: nearly all actives have a fitted effect of over 60% in size
Procedure, shortened: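 Recombinant human AChE (50 mU/mL in the enzyme mix) and human liver microsomes (0.25 mg/mL final) were preincubated with compound and NADPH (0.25 mg/mL final) for 30 min at 37 C. Acetylthiocholine/DTNB was then added; thiocholine was read colorimetrically after 10 min at room temperature.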

Measured: Potency

Acetylcholinesterase (Homo sapiens), sequence (P22303 whole entry, looked up): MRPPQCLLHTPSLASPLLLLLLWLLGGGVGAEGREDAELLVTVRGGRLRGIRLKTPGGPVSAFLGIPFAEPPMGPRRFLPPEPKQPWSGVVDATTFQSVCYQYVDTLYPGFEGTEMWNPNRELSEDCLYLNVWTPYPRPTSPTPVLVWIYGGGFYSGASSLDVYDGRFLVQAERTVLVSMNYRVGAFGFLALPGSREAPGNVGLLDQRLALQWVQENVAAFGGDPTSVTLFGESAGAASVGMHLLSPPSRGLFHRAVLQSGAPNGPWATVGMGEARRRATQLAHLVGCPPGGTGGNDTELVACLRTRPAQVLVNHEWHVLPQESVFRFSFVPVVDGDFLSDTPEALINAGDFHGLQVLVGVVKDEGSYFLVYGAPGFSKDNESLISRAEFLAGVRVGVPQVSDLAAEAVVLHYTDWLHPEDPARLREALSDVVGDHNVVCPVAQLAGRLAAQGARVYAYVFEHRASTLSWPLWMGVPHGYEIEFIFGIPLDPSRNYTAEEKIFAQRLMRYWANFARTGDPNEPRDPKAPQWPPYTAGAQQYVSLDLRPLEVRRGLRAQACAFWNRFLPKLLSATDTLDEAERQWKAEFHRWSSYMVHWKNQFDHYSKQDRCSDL

FC(F)(F)c1ccc(Cl)cc1Cl
inactive: all assays above

CNCCCC1c2ccccc2C=Cc2ccccc21
inactive: all assays above

CC1=CP(=O)(c2ccccc2)CC1 (configuration not stated)
inactive: all assays above

O=C(O)c1cc(-c2ccc(F)cc2F)ccc1O
inactive: all assays above

O=C(O)/C=C/c1ccc(O)c(O)c1
inactive: all assays above

CC(C(=O)O)c1ccc(CC2CCCC2=O)cc1 (configuration not stated)
inactive: all assays above

O=C(O)c1cccnc1Nc1cccc(C(F)(F)F)c1
inactive: all assays above

CCOc1ccc(NS(=O)(=O)c2ccc(N)cc2)nn1
inactive: all assays above

CC(=O)c1ccc2c(c1)CCCC2
inactive: all assays above

C(=C\c1ccccc1)/c1ccccc1
inactive: all assays above

CC1CCc2c(N3CCC(O)CC3)c(F)cc3c(=O)c(C(=O)O)cn1c23 (configuration not stated)
inactive: all assays above

CC(=O)OCC1=C(C(=O)O)N2C(=O)[C@@H](NC(=O)CSc3ccncc3)[C@H]2SC1
inactive: all assays above

O=C1CCCCCO1
inactive: all assays above

COC(=O)Nc1nc2ccc(C(=O)c3ccccc3)cc2[nH]1
inactive: all assays above

CC(=O)C=O
inactive: all assays above

COC(=O)/C=C\C(=O)O
inactive: all assays above

CCOc1ccc2[nH]cc(C(=O)NCc3ccccc3)c(=O)c2n1
inactive: all assays above

C=CCn1cc[n+](C)c1
inactive: all assays above

CC(C)(O)c1ccc(C(C)(C)O)cc1
inactive: all assays above

CC[C@@]1(c2ccccc2)NC(=O)N(C)C1=O
inactive: all assays above

Brc1cc(-c2ccc(Br)c(Br)c2Br)cc(Br)c1Br
inactive: all assays above

OC[C@H]1O[C@@H](O[C@@H]2[C@@H](CO)O[C@](O)(CO)[C@H]2O)[C@H](O)[C@@H](O)[C@H]1O
inactive: all assays above

CCCCC(CC)CNC(=O)CC(C)OC(=O)CCC(=O)O (configuration not stated)
inactive: all assays above

CC(C)C1CCC(O)CC1 (configuration not stated)
inactive: all assays above

C=C1CC[C@H]2C[C@@H]1C2(C)C
inactive: all assays above

CCN(CC)C(C)=O
inactive: all assays above

Nc1ccc(C(=O)O)c(O)c1
inactive: all assays above

CCOC(=O)CC(C)O (configuration not stated)
inactive: all assays above

Cc1ccccc1C#N
inactive: all assays above

CC(C)C(=O)OCC(C)(C)C(O)C(C)C (configuration not stated)
inactive: all assays above

NS(=O)(=O)c1cc2c(cc1Cl)NC(C(Cl)Cl)NS2(=O)=O (configuration not stated)
inactive: all assays above

O=C(O)Cc1sc(-c2ccccc2)nc1-c1ccc(Cl)cc1
inactive: all assays above

Cc1cc(-n2nc3ccc(Cl)cc3n2)c(O)c(C(C)(C)C)c1
inactive: all assays above

Cc1cscn1
inactive: all assays above

O=c1[nH]c(=O)n([C@H]2O[C@H](CO)[C@@H](O)[C@@H]2O)cc1/C=C\Br
inactive: all assays above

C=CCCCC
inactive: all assays above

Nc1ncnc2c1ncn2Cc1c(F)cccc1Cl
inactive: all assays above

CCOC(=O)C(C)(C)C
inactive: all assays above

O=c1[nH]c(=O)n([C@H]2C[C@H](O)[C@@H](CO)O2)cc1I
inactive: all assays above

NC(=O)NS(=O)(=O)c1ccc(Cl)cc1
inactive: all assays above

CCCCC(CC)CNCC(CC)CCCC (configuration not stated)
inactive: all assays above

SCCCCCCCCS
inactive: all assays above

CCC(C)C1CCCCC1=O (configuration not stated)
inactive: all assays above
